The values that follow come from PubChem BioAssay (Tox21).

Molecules are shown by their SMILES. Active and inactive are the calls of the source. Entries that show only a call come without a potency. Calls come from the whole dose curve; as a rule, active = well fitted curve in the direction sought with a large enough effect in the repeat runs; inconclusive = weak or mixed curves; inactive = flat fitted curve, though single readings scatter.
Potency is the fitted concentration of half-maximal effect; tags give direction and shape of the fitted curve or compound fluorescence and quenching.

A short description of this assay: qHTS assay to test for compound auto fluorescence at 460 nm (blue) in HepG2 cell free culture (AID 720685). To be noted: Cell-free culture medium, blue autofluorescence 405/460 nm; series mostly up to 91.3 µM; fluorescence, % of fluorescent control: at the top concentration. From the text:
U.S. Tox21 Program National Center for Advancing Translational Sciences [NCATS] NIH Chemical Genomics Center [NCGC] U.S. Environmental Protection Agency [EPA] National Institutes of Environmental Health Sciences [NIEHS] National Toxicology Program [NTP] U.S. Food and Drug Administration [FDA] Tox21 Assay Overview: Compound auto fluorescence often interferes with screening of the compound library against various biological targets and signaling pathways. Some of these compounds may have fluorophoric properties. Such properties may interfere with the assay outputs resulting in false positives and/or negatives. To decrease such complications and ensure the compound activities are relevant in terms of biological response, the Tox21 10K compound library was screened for auto fluorescence. From the fluorophores used as reporter signals in our screening assays, the auto fluorescence equivalencies of compounds against three fluorophores have been evaluated: Triamterene, Fluorescein and Rose Bengal sodium for blue, green and red fluorescence, respectively. The fluorescence intensities were measured using Excitation/Emission wavelengths at 405/460nm, 485/535nm and 540/590nm for blue, green and red labels, respectively. This assay includes the blue fluorescence data.
Tox21 Assay Protocol Summary: 5 uL of culture medium (MEM containing 10% FBS) per well was dispensed into black wall/clear bottom 1536-well plates using a Multidrop Combi Dispenser (ThermoFisher Scientific, Waltham, MA). After 23 nL compound or DMSO vehicle was transferred into assay plate by a pintool work station (Kalypsys, San Diego, CA), fluorescence intensities in the assay plates were measured by an Envision (PerkinElmer, Shelton, CT) plate reader using three labels for measuring blue, green and red fluorescence at […] 460, 535 and 590nm respectively.
(In general: qHTS replaces the single test concentration by a dilution series.)
Consider `C=C1CC[C@H](O)CC1=C/C=C1\CCC[C@]2(C)[C@@H]([C@H](C)/C=C/[C@H](C)C(C)C)CC[C@@H]12`, for which the Potency result is “inactive”. For `CC(C)NCC(O)COc1cccc2ccccc12` (stereo not given), the Potency entry was “inactive”.

In the case of `CCCCC(CC)COC(C)=O` (stereo not given), the Potency result was “inactive”. Take `CNC[C@H](O)[C@@H](O)[C@H](O)[C@H](O)CO`: the Potency result is “inactive”. Consider `CCOC(=O)[C@H](CCc1ccccc1)N[C@@H](C)C(=O)N1Cc2ccccc2C[C@H]1C(=O)O`, for which the Potency result is “inactive”. In the case of `CCCCCCCCCC(=O)O`, the Potency result was “inactive”. Still for that read-out and setting: next, `C=C(C)C(=O)OCCC[Si](OC)(OC)OC`: “inactive”. The same measure, in the same setting: in the case of `CC1CC(OC(=O)c2ccccc2O)CC(C)(C)C1` (stereo not given) it was “inactive”; in that of `Clc1cc(Cl)c(Cl)cc1Cl`, “inactive”. Turning to `NCCc1ccc(O)c(O)c1`, the Potency entry was “inactive”. The same measure, in the same setting: next, `Cc1cc(O)c2c(c1)C(=O)c1cc(O)cc(O)c1C2=O`: “inactive”; `Oc1ccc2ccccc2c1N=Nc1ccccc1`: “inactive”; `ClC1=C(Cl)C(Cl)(Cl)C(Cl)=C1Cl`: “inactive”. For the compound `O=S(=O)(O)CCS`, the Potency result is “inactive”. For `OCC#CCO`, the Potency result is “inactive”. The same measure, in the same setting: next, `O=[N+]([O-])c1cc(N(CCO)CCO)ccc1NCCO`: “inactive”. With `NCCNCCNCCNCCN`, the Potency result was “inactive”.

Turning to `NC(=O)/N=N/C(N)=O`, the Potency result was “inactive”. With `Nc1nc2ncc(CNc3ccc(C(=O)N[C@@H](CCC(=O)O)C(=O)O)cc3)nc2c(=O)[nH]1`, the Potency was 35.5 µM [fluorescent] (active). Same read-out and setting: next, `CCCCOCCOCCOC(=O)CCCCC(=O)OCCOCCOCCCC`: “inactive”; `CC1=C(CC(=O)O)c2cc(F)ccc2/C1=C\c1ccc(S(C)=O)cc1` (stereo not given): “inactive”.

Consider `C=C(C)C(=O)OCC(CC)(COC(=O)C(=C)C)COC(=O)C(=C)C`, for which the Potency result is “inactive”. On the same count and under the same terms, next, `O=C(c1cc(O)c(O)c(O)c1)c1ccc(O)c(O)c1O`: “inactive”.

As to `Oc1c(Cl)cc(Cl)c(Cl)c1Cl`, the Potency result is “inactive”. For the compound `O=c1c(-c2ccc(O)cc2)coc2cc(O)ccc12`, the “fluorescence, % of fluorescent control” value was 0.707% (inactive). Turning to `CCc1ccc(O)cc1`, the Potency entry is “inactive”. Take `CC[Si](OC(C)=O)(OC(C)=O)OC(C)=O`: the Potency result was “inactive”.

For `Nc1c(S(=O)(=O)O)cc(Br)c2c1C(=O)c1ccccc1C2=O`, the Potency entry is “inactive”. Same read-out and setting: in the case of `c1ccc2[nH]cnc2c1` it was “inactive”; in that of `CCCCOCCO`, “inactive”. Still for that read-out and setting: in the case of `OCCOCCOCCOCCO` it was “inactive”; in that of `O=C(c1ccc(O)cc1)c1ccc(O)cc1O`, “inactive”; in that of `O=C1O[C@H](CO)[C@@H](O)[C@H](O)[C@H]1O`, “inactive”. `COCC(=O)O`: the Potency result is “inactive”. Same read-out and setting: in the case of `CCOC(=O)/C=C\C(=O)OCC` it was “inactive”; in that of `Clc1ccc(Cl)c(Cl)c1Cl`, “inactive”; in that of `Cn1c([N+](=O)[O-])cnc1COC(N)=O`, “inactive”.

As to `CCc1ccccc1O`, the Potency result was “inactive”.

Take `CC(C)(C)C(=O)C1C(=O)c2ccccc2C1=O`: the Potency entry was “inactive”. As to `CS(=O)(=O)Nc1ccc([N+](=O)[O-])cc1Oc1ccccc1`, the Potency entry was “inactive”.
